From PubChem BioAssay (NCATS) come the findings set out here.

Test [1] addresses Bile acid receptor (Homo sapiens) (UniProt Q96RI1). Briefly: qHTS assay for small molecule antagonists of farnesoid X receptor signaling (AID 588526). Also: potency is read from the fitted curve at half-maximal effect. The gist of the method: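 Beta-lactamase reporter antagonist mode: HEK293T FXR-UAS-bla cells, titrated compound, CDCA stimulation, 16 h 37 C, CCF4 dye 2 h RT. Data normalized to CDCA 50 uM and DMSO; Hill-fit IC50.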
Test [2] shares this target. Briefly: qHTS assay for small molecule agonists of farnesoid X receptor signaling (AID 588527).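 Also: series mostly up to about 77 µM; 0% = vehicle basal and 100% = reference agonist.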 As to conditions: HEK293T FXR-UAS-bla, beta-lactamase ratio, 16 h; activation: stronger effect = higher value. The procedure, abridged:
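Read-out: beta-lactamase reporter fluorescence with CCF4 substrate in GeneBLAzer FXR-UAS-bla HEK293T cells, after 16 h compound exposure at 37 C. Response scaled between DMSO basal (0%) and chenodeoxycholic acid at 100 uM (100%).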
For orientation: qHTS replaces the single test concentration by a dilution series.

Test [3] has as its target Glucocorticoid receptor (Homo sapiens) (UniProt P04150). Briefly: qHTS assay for small molecule agonists of glucocorticoid receptor signaling (AID 588532; active = well fitted curve in the direction sought with a large enough effect in the signal ratio, with a control signal flat; the % refers to the signal ratio;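 also: 100% = dexamethasone at 0.1 µM and 0% = DMSO only wells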). As to conditions: HeLa MMTV-bla, beta-lactamase ratio, agonist, 18 h; activation: stronger effect = higher value, percent of dexamethasone control, DMSO zero. The procedure, abridged: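 Quantitative HTS using CellSensor MMTV-bla HeLa cells in charcoal/dextran-treated serum; compounds tested up to 92 uM. After 18 h at 37 C, CCF4 dye reported reporter induction.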

Test [4] in a line: qHTS assay for small molecule antagonists of peroxisome proliferator-activated receptor delta signaling (AID 588535; active = well fitted inhibition curve with a large enough effect in the signal ratio, with a control signal flat, not every such curve was filed as active; the % refers to the signal ratio;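 as to max response: cells co-treated with a PPAR-delta agonist as stimulator during compound exposure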). As to conditions: HEK293T PPARd-UAS-bla, beta-lactamase FRET ratio, 18 h; 460 nm channel. The procedure, abridged: (§1)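 HEK293T PPAR-delta-UAS-bla cells, 4000/well, 2% charcoal/dextran FBS; 5 h 37 C; cpd titration; 18 h 37 C; CCF4 2 h RT; FI 460/530 nm; Hill fit → IC50, efficacy.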

For test [5], the target named is Peroxisome proliferator-activated receptor delta (Homo sapiens) (UniProt Q03181). Described as above. The gist of the method: as §1
Sequence of Peroxisome proliferator-activated receptor delta (Homo sapiens) (Q03181 whole entry, looked up): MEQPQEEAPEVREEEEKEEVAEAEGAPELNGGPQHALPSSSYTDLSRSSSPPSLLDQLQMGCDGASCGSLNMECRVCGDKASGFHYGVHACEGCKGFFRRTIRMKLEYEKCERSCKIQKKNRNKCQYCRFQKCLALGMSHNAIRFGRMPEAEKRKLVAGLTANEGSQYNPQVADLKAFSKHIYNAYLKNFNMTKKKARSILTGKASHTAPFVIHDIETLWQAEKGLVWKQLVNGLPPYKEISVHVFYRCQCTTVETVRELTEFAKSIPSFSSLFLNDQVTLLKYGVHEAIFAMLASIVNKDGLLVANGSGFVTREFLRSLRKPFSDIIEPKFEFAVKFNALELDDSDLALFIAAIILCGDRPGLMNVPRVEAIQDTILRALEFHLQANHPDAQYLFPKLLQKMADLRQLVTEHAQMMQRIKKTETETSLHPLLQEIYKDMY
Test [6] concerns the target Vitamin D3 receptor (Homo sapiens) (UniProt P11473). Briefly: qHTS assay for small molecule agonists of vitamin D receptor signaling (AID 588543).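 Also: 0% = DMSO basal and 100% = reference agonist control.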 The gist of the method: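 VDR-UAS-bla HEK293T cells, 2000/well, 2% charcoal-stripped FBS; compound titration 16 h at 37 C; CCF4 beta-lactamase ratio read. Normalized to 50 nM 1-alpha,25-dihydroxyvitamin D3 (100%) and DMSO; Hill fit gives EC50, efficacy.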

Test [7] can be described thus: qHTS assay for small molecule activators of the nuclear factor-kappa B (NF-kB) signaling pathway (AID 651749; active = well fitted activation curve with a large enough effect in the signal ratio; the % refers to the signal ratio; also: series mostly up to about 77 µM; % of control where 0% means no effect). The settings on record: NF-kB-bla ME-180 cells, beta-lactamase FRET ratio, 16 h; activation: stronger effect = higher value. The gist of the method:
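Readout: beta-lactamase reporter driven by an NF-kB response element, detected fluorescently as loss of FRET. Cells were the ME-180 line, treated 16 hr at 37C with pin-transferred compound.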

Test [8] is described as follows: qHTS assay for small molecule agonists of the antioxidant response element (ARE) signaling pathway (AID 651741; active = well fitted activation curve with a large enough effect in the signal ratio; the % refers to the signal ratio; also: potency is read from the fitted curve at half-maximal effect; as to activation: % of control where 0% means no effect). The gist of the method:
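Quantitative HTS in HepG2 cells stably expressing an ARE-beta-lactamase reporter; 16 h compound exposure at 37 C, followed by 2 h room-temperature incubation with LiveBLAzer B/G FRET substrate and fluorescence measurement.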

The nature of test [9]: qHTS assay for small molecule activators of the human pregnane X receptor (PXR) signaling pathway (AID 720659; call rule not given here; also: 0% is about no effect).
Test [10] concerns the target Glucocorticoid receptor (Homo sapiens) (UniProt P04150). Briefly: qHTS assay for small molecule antagonists of glucocorticoid receptor signaling (AID 588533; active = well fitted inhibition curve with a large enough effect in the signal ratio, with a control signal flat, not every such curve was filed as active; the % refers to the signal ratio;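 also: cells stimulated with 2 nM dexamethasone as agonist; % is scaled to controls: 0 for no effect and ±100 for the full control effect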). The procedure, abridged:
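Antagonist-mode qHTS: compound titrations added to GRE-bla HeLa cells, then dexamethasone 2 nM final; 18 h, 37 C. CCF4 FRET fluorescence normalized to dexamethasone and DMSO; IC50 from Hill fit.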

Values joined by “and” are separate entries in the source; they are usually repeats but may differ in a detail not shown here. Equal values may be shown once. Records with an inconclusive call do not appear. Active and inactive are the calls of the source. Unless noted, calls follow the shape of the full dose curve.

Sequence of Glucocorticoid receptor (Homo sapiens) (P04150 whole entry, looked up): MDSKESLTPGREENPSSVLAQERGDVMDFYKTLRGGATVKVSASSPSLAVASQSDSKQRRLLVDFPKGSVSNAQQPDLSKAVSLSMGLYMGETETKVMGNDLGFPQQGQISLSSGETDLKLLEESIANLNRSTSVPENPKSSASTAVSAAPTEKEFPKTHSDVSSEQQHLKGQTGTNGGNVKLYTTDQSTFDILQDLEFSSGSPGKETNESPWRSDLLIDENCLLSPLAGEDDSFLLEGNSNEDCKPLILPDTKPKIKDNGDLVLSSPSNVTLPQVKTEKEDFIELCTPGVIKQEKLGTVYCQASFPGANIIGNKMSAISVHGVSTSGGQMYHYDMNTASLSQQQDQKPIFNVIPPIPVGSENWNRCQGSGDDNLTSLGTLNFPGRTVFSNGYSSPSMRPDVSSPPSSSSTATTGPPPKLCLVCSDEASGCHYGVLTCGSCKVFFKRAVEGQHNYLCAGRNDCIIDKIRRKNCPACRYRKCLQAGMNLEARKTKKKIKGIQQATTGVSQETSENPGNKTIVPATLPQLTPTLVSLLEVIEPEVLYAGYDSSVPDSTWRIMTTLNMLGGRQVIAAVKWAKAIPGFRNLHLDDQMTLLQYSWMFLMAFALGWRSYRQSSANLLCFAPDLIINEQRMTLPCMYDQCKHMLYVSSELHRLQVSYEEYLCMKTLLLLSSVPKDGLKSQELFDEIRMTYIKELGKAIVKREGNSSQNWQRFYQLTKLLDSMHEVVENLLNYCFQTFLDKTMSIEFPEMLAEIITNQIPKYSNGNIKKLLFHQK
Sequence of Bile acid receptor (Homo sapiens) (Q96RI1 whole entry, looked up): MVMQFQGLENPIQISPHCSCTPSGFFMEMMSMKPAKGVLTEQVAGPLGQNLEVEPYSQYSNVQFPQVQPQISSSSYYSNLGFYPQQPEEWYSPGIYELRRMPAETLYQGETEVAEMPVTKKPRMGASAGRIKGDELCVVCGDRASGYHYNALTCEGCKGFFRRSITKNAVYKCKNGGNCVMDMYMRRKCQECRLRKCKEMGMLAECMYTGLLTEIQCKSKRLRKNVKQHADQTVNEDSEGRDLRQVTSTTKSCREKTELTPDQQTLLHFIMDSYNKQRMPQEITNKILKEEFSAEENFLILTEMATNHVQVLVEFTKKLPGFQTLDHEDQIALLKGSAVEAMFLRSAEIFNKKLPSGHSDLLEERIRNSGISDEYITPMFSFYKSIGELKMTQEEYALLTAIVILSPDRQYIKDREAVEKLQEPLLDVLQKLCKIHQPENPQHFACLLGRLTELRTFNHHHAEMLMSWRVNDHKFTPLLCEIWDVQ
Sequence of Vitamin D3 receptor (Homo sapiens) (P11473 whole entry, looked up): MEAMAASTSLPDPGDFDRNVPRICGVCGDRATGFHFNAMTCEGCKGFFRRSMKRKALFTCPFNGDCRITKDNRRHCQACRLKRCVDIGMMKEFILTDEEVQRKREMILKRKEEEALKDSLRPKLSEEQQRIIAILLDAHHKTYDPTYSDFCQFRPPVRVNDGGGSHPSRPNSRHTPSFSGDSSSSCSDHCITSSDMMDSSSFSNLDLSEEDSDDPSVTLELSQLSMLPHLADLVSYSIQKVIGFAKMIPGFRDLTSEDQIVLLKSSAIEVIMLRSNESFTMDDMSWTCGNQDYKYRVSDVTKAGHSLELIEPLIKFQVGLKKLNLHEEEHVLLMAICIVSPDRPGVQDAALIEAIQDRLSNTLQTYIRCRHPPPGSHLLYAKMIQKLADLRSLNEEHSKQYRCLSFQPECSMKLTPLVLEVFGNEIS

`Cc1c(F)c(F)c(COC(=O)C2C(/C=C(\Cl)C(F)(F)F)C2(C)C)c(F)c1F` (configuration not stated): the Potency result in test [1] and in [5] was “inactive” throughout. The values for the activation in test [2], in [3] and in [7] were 0.0589% (inactive), 9.43% (inactive) and -3.24% (inactive), respectively. In [4], the max response is -17%. The compound was classed as inactive in test [6].
Consider `O=P(O)(O)CCCl`, for which the Potency result in [1], in test [5] and in test [8] was “inactive” in each case. Moreover, the activation in test [2] was 4.97% (inactive) and -5.97% (inactive); in test [7], 1.25% (inactive) and -0.207% (inactive). In addition, the max response in [4] is -15.9%. The call in test [6] and in test [9] was inactive.
Regarding `O=C(NC(=O)c1c(F)cccc1F)Nc1ccc(OC(F)(F)C(F)OC(F)(F)F)c(Cl)c1` (configuration not stated), the activation in test [3] was -15.7% (inactive); in [7] it was 1.61% (inactive). Besides, the Potency result in test [10] and in test [5] was “inactive” throughout. In test [4], the max response is 59.9%. Also, the result in test [6] and in test [9] was inactive.
In the case of `CCOS(=O)(=O)OCC`, in test [3], the activation is -9.13% (inactive). For the same compound, the Potency result in test [10], in [5] and in test [8] was “inactive” each time. For the same compound, the max response in test [4] is -21.4%. Moreover, the compound was called inactive in [6] and in test [9].
Consider `Clc1ccc(C(Cl)(Cl)Cl)cc1`, for which the Potency entry in [1] and in [10] was “inactive” each time. The activation is -1.93% (inactive) in [2] and 0.824% (inactive) in test [3]. For the same compound, the compound was classed as inactive in test [9].
As for `Brc1c(Br)c(Br)c(Br)c(Br)c1Br`, the activation in [3] was -0.0722% (inactive); in [7] it was -0.808% (inactive). Also, the Potency entry in test [10] and in test [5] was “inactive” throughout. Besides, in [4], the max response was -24.6%. In addition, the outcome in test [9] was inactive.
For `CCC(C)n1c(=O)[nH]c(C)c(Br)c1=O` (configuration not stated), the Potency result in test [1] was “inactive”. Also, the figures for the activation in [2] and in [7] were 2.99% (inactive) and 0.0195% (inactive), respectively. Besides, the compound was classed as inactive in test [6] and in test [9].
On to `CN(C)P(=O)(N(C)C)N(C)C`, for which the Potency result in test [1], in test [5] and in [8] was “inactive” each time. Besides, in [2], the activation was 3.22% (inactive). Further, in test [4], the max response is -0.709%. In addition, the result in [6] and in [9] was inactive.
For `CC(C)(C)C(=O)[C@@H](Oc1ccc(Cl)cc1)n1cncn1`, the activation in test [3] was 6.65% (inactive); in [7], -1.55% (inactive). Also, the Potency entry in [10] and in test [5] was “inactive” throughout. Moreover, in [4], the max response was found to be 38.3%. Moreover, the call in [6] was inactive.
In the case of `CCC[CH2][Sn]([CH2]CCC)([O]C(C)=O)[O]C(C)=O`, the values for the Potency in [1] and in [8] were 12.6 µM (active) and 30.6 µM (active), respectively. Further, the activation was -0.854% (inactive) in [2], -12.8% (inactive) in test [3] and 0.746% (inactive) in [7]. The compound was called inactive in test [6] and in test [9].
Regarding `CCN(CC)c1nc(C)cc(OP(=S)(OC)OC)n1`, the activation is 19.3% (inactive) in test [3] and 0.586% (inactive) in [7]. Moreover, the Potency result in test [10] and in test [5] was “inactive” each time. Further, the max response in test [4] came to 56.7%. Further, the compound was classed as inactive in [9].
For `O=[N+]([O-])c1ccc(Oc2ccc(C(F)(F)F)cc2[N+](=O)[O-])cc1`, the Potency result in [1] and in [10] was “inactive” each time. The activation in test [2] is -1.37% (inactive). Further, the outcome in [6] and in [9] was inactive. Also, in test [8], the Potency is 48.6 µM (active).
